Test results reported in PubChem BioAssay AID1159580 (chemical genetic matrix, 2015).
“And” between values parts separate entries of the source, which are not always exact repeats. Equal values may be shown once. The whole screen tested about 5,500 compounds, of which about 2,000 (36%) were called active. Another 18% or so got no clear call; they are omitted. Rule as the data show it: active = normalized growth mostly below about 0.91 (no sharp cut-off); inconclusive = no clear call, values can overlap the other calls; inactive = mostly above about 0.92. Some of the results follow.

Experiment: chemical genetic growth profiling, strain panel (AID 1159580);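 also: tested at 20 µM; growth read once vehicle control cultures reached saturation at 30 °C; 1 = growth at the plate median or of vehicle wells; lower values mean less growth of the strain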
Conditions: S. cerevisiae deletion strains, growth OD

Measured: normalized growth

C[C@]12C=CC(=O)C=C1CCC1C2[C@@H](O)C[C@@]2(C)C1CC[C@]2(O)C(=O)CO (stereo not given in full)
inactive: locus YAL021C, strain ccr4, active compounds read low 1 | locus YAL026C, strain drs2, active compounds read low 0.992 | locus YAL030W, strain snc1, active compounds read low 0.993 | locus YBL061C, strain skt5, active compounds read low 0.999 | locus YBR009C, strain hhf1, active compounds read low 0.993 | locus YBR021W, strain FUR4, active compounds read low 0.979 | locus YBR023C, strain chs3, active compounds read low 1 | locus YBR171W, strain sec66, active compounds read low 1.01 | locus YBR229C, strain ROT2, active compounds read low 0.99 | locus YBR231C, strain swc5, active compounds read low 0.991 | locus YBR279W, strain paf1, active compounds read low 1 | locus YCL011C, strain gbp2, active compounds read low 1.01 | locus YCL016C, strain dcc1, active compounds read low 0.988 | locus YCL029C, strain bik1, active compounds read low 0.985 | locus YCL061C, strain MRC1, active compounds read low 1.01 | locus YCL069W, strain vba3, active compounds read low 0.981 | locus YCR088W, strain abp1, active compounds read low 0.994 | locus YDL005C, strain med2, active compounds read low 0.999 | locus YDL035C, strain GPR1, active compounds read low 0.998 | locus YDL040C, strain nat1, active compounds read low 0.995 | locus YDL074C, strain BRE1, active compounds read low 1.01 | locus YDL101C, strain DUN1, active compounds read low 0.99 | locus YDL134C, strain PPH21, active compounds read low 0.986 | locus YDL185W, strain tfp1, active compounds read low 0.974 | locus YDL192W, strain arf1, active compounds read low 0.985 | locus YDR001C, strain nth1, active compounds read low 0.997 | locus YDR069C, strain doa4, active compounds read low 0.996 | locus YDR101C, strain arx1, active compounds read low 0.983 | locus YDR137W, strain rgp1, active compounds read low 1.03 | locus YDR150W, strain NUM1, active compounds read low 0.998 | locus YDR159W, strain sac3, active compounds read low 1 | locus YDR162C, strain NBP2, active compounds read low 0.992 | locus YDR195W, strain ref2 0.969 | locus YDR297W, strain sur2, active compounds read low 0.99 | locus YDR318W, strain mcm21, active compounds read low 0.979 | locus YDR334W, strain swr1, active compounds read low 0.992 | locus YDR335W, strain msn5, active compounds read low 0.996 | locus YDR388W, active compounds read low 0.98 | locus YDR392W, strain spt3, active compounds read low 0.953 | locus YDR502C, strain sam2, active compounds read low 0.992 | locus YEL003W, strain gim4, active compounds read low 0.982 | locus YEL037C, strain rad23, active compounds read low 0.989 | locus YEL061C, strain CIN8 (second series), active compounds read low 0.99 | locus YEL061C, strain CIN8, active compounds read low 0.997 | locus YER015W, strain faa2, active compounds read low 1 | locus YER016W, strain bim1, active compounds read low 1 | locus YER110C, active compounds read low 0.975 | locus YER111C, strain swi4, active compounds read low 0.999 | locus YER155C, strain BEM2 (second series), active compounds read low 1.01 | locus YER155C, strain BEM2, active compounds read low 0.978 | locus YER167W, strain BCK2, active compounds read low 0.987 | locus YFR010W, strain ubp6, active compounds read low 0.997 | locus YGL078C, strain dbp3, active compounds read low 0.998 | locus YGL086W, strain mad1, active compounds read low 1 | locus YGL167C, strain pmr1, active compounds read low 1.01 | locus YGL173C, strain kem1, active compounds read low 0.989 | locus YGL227W, strain vid30, active compounds read low 0.993 | locus YGL240W, strain doc1, active compounds read low 0.99 | locus YGL248W, strain PDE1, active compounds read low 0.99 | locus YGL253W, strain hxk2, active compounds read low 0.991 | locus YGR135W, strain pre9, active compounds read low 0.995 | locus YGR229C, strain SMI1, active compounds read low 0.993 | locus YGR252W, strain gcn5, active compounds read low 1.06 | locus YHR013C, strain ard1, active compounds read low 1.01 | locus YHR027C, strain rpn1, active compounds read low 0.995 | locus YHR030C, strain SLT2, active compounds read low 0.992 and 1.01 | locus YHR079C, strain IRE1 (second series), active compounds read low 0.977 | locus YHR079C, strain IRE1, active compounds read low 1 | locus YHR094C, strain hxt1, active compounds read low 0.978 | locus YHR129C, strain ARP1, active compounds read low 1.02 | locus YHR142W, strain chs7, active compounds read low 0.99 | locus YHR200W, strain rpn10, active compounds read low 0.981 | locus YIL066C, strain RNR3, active compounds read low 0.989 | locus YIL073C, strain SPO22, active compounds read low 0.946 | locus YIL125W, strain kgd1, active compounds read low 0.982 | locus YIR030C, strain dcg1, active compounds read low 0.984 | locus YJL092W, strain hpr5, active compounds read low 0.995 | locus YJL095W, strain BCK1 (second series), active compounds read low 1 | locus YJL095W, strain BCK1, active compounds read low 1.01 | locus YJL115W, strain asf1, active compounds read low 0.99 | locus YJL129C, strain trk1, active compounds read low 0.977 | locus YJL134W, strain LCB3, active compounds read low 0.988 | locus YJL154C, strain vps35, active compounds read low 0.998 | locus YJL164C, strain tpk1, active compounds read low 0.989 | locus YJL166W, strain qcr8, active compounds read low 0.979 | locus YJL168C, strain set2, active compounds read low 0.983 | locus YJL187C, strain SWE1 (second series), active compounds read low 0.984 | locus YJL187C, strain SWE1, active compounds read low 0.991 | locus YJR043C, strain POL32, active compounds read low 0.998 | locus YJR066W, strain TOR1, active compounds read low 0.942
